The list is not random: actives were taken first. Their share in the collection is about 4.6%.
TIM10 inh: growth inhibitors of isogenic TIM10 control yeast, primary screen, counter-screen for tim10-1 yeast inhibitor project, luminescence, uHTS; S. cerevisiae TIM10 strain growth, BacTiter-Glo luminescence, 24 h; inhibition, % at 10 µM; 1.4% of 330,000 active; AID 463195, 2010;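 active means inhibition of 40% or more at the single tested concentration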;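 further: wild-type TIM10 isogenic control strain grown at permissive 25 °C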
V-ATPase pH: regulators of yeast V-ATPase proton pumping, primary screen, pHLuorin cytosolic pH fluorescence; AID 504577, 2011; response, % at 10 µM; 0.37% of 350,000 active; S. cerevisiae; in the data active means response mostly above about 7.3%, no sharp cut-off; inactive means mostly below about 5.4%; further: actives read high
SKKanGAS inh: S. pyogenes SKKanGAS growth inhibitors in kanamycin, primary screen, streptokinase expression inhibitor project, SKKanGAS strain, BacTiter-Glo luminescence; 1.3% of 300,000 active; AID 1662, 2009; 6 h; inhibition, % at 7.5 µM;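 active means mean replicate score, as percent of positive control median, at least 50; inconclusive means mean below 50 but one replicate at or above 50; inactive means mean and every replicate below 50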;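 further: strain carries kanamycin resistance gene driven by streptokinase promoter and grows in 40 µg/ml kanamycin; loss of luminescence reflects streptokinase promoter inhibition or plain growth inhibition; 0% = median of DMSO wells and 100% = positive control at its reference dose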
tim10-1 inh: growth inhibitors of tim10-1 mutant yeast, primary screen, luminescence, uHTS. 2.2% of 330,000 active. inhibition, % at 20 µM. S. cerevisiae tim10-1 ts strain growth, BacTiter-Glo, 24 h;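 active means inhibition of at least 40%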;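 further: mutant grown at 25 °C; 0% = DMSO wells with yeast and 100% = wells holding no yeast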
PfHsp90 set2: growth inhibition of PfHsp90-expressing yeast, primary screen, antimalarial PfHsp90 inhibitor project, S. cerevisiae, BacTiter-Glo luminescence, single point, set 2. BacTiter-Glo ATP, 48 h; yeast lacking PDR1 and PDR3 efflux regulators. inhibition, % at 9.4 µM. 0.32% of 310,000 active. AID 504621, 2011;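 active means every replicate shows inhibition above about 80%, whatever the replicate mean, limit read from the data; inconclusive means mean inhibition reaches the set limit but some replicate falls short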;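 further: 0% = DMSO neutral controls and 100% = 20 µM radicicol positive controls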
tim23-1 inh: growth inhibitors of tim23-1 mutant yeast, primary screen, luminescence, uHTS. 1.3% of 330,000 active. S. cerevisiae tim23-1 growth, BacTiter-Glo luminescence, 24 h. inhibition, % at 20 µM. AID 463212, 2010;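 active means growth inhibition of the mutant yeast at or above 50%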;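 further: temperature-sensitive mutant grown at 25 °C; plate controls were DMSO-treated mutant yeast for no effect and medium wells lacking yeast for full effect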
tim10-1 conf: growth inhibitors of tim10-1 mutant yeast, confirmation, single concentration, luminescence, S. cerevisiae | shares compounds with tim10-1 inh | S. cerevisiae tim10-1 ts strain growth, BacTiter-Glo, 24 h | inhibition, % at 20 µM | 56% of 7,400 active;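 active means inhibition of yeast growth at or above a set limit in either of two repeat tests at 20 µM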;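 further: tim10-1 mutant grown at permissive 25 °C to find synthetic lethal compounds; 0% = DMSO yeast wells and 100% = medium wells without yeast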
Numbers without * were called inactive; ? = inconclusive; . = no result given.

SMILES	TIM10 inh	V-ATPase pH	SKKanGAS inh	tim10-1 inh	PfHsp90 set2	tim23-1 inh	tim10-1 conf
CCN(CC(=O)Nc1ccccc1C(F)(F)F)CC(=O)c1[nH]c(C)c(C(C)=O)c1C	.	2	.	.	.	.	.
CCC1CCCCN1C(=O)CSc1nnc(-c2ccc(Cl)s2)o1 (stereo not drawn)	9	-4	-1	51*	-5	42	24
CC1(C)CC(NC(=O)c2cc(Cl)ccc2Cl)CC(C)(C)N1	7	-1	-15	8	11	-6	.
C=CCNC(=S)NNC(=O)COc1cccc(Cl)c1	19	-2	-2	17	3	32	.
C=CCCC(=O)N1C[C@H]2CON(C)[C@H]2C[C@H]1c1cccc(N2CCOCC2)c1	.	1	.	.	.	.	.
O=C1C2C3C=CC(C3)C2C(=O)N1/N=C/c1cn(Cc2ccc(F)cc2)c2ccccc12 (stereo not drawn)	17	0	8	25	-4	28	.
Cc1cc(C)n(CCc2nc(-c3ccc(F)cc3)cs2)n1	37	0	-7	45*	-2	30	38*
O=c1c2[nH]c3ccccc3c2ncn1C1CCCCC1	-5	5	-3	6	.	20	.
O=C(NCC1CCCO1)c1cccc(S(=O)(=O)N2CCCCC2)c1 (stereo not drawn)	-8	-2	.	-21	-10	-7	.
CCOc1cc(/C=C2/N=C(c3ccc4c(c3)OCO4)OC2=O)ccc1OC(C)=O	30	-2	.	34	-8	33	.
CCOC(=O)C1CCN(C(=O)/C=C/c2ccccc2)CC1	2	1	-7	10	-5	2	.
COc1ccc(C2=NN(C(N)=S)C(c3ccco3)C2)cc1 (stereo not drawn)	-4	1	-3	7	-15	6	.
COc1ccc(C)cc1NC(=O)N1CCCc2ccccc21	4	2	-12	47*	-5	26	15
COc1ccccc1-c1cc(C(=O)NCc2ccccc2)no1	27	0	-22	44*	17	41	26
COc1ccccc1N1CCN(C(=O)[C@@H]2CCCN2C2=NS(=O)(=O)c3ccccc32)CC1	.	-2	.	.	.	.	.
CCn1c(O)c(N=NC(=O)c2ccc(CSc3nncn3C)cc2)c2ccccc21	-6	-4	-4	2	-6	6	.
CC(C)(O)c1[nH]c2ccc(C(F)(F)F)cc2c1C(C)(C)O	13	-4	8	23	-7	23	.
Cc1ccn2c(NCc3ccccc3)c(-c3cccs3)nc2c1	29	1	0	46*	13	46	30
C[C@@H](C(=O)NC1CCCC1)N1C(=O)N2CCc3c([nH]c4ccccc34)[C@@]2(C)C1=O	1	-1	-4	14	-1	8	.
CCC(=O)NC(=S)Nc1cccc(NC(=O)c2ccccc2Cl)c1	30	1	6	45*	0	47	23
O=[N+]([O-])c1ccc(N=Nc2ccc(O)cc2O)cc1	26	0	?	59*	17	42	44*
Cc1cc(C)c(C(=O)N2CCC(N3CCC(C(=O)NC(C)C)CC3)CC2)o1	1	-4	7	-2	-5	-15	.
CC(C(=O)C12CC3CC(CC(C3)C1)C2)N1CCOCC1 (stereo not drawn)	2	-6	0	11	6	16	.
Cc1cc(C)cc(NC(=O)c2ccc(Cn3nc(C)c(Cl)c3C)o2)c1	36	4	15	41*	-38	35	30*
O=C(c1ccc2c(c1)N(Cc1ccccc1)CCS2)N1CCCCC1	19	2	-9	43*	-5	36	26
SMILES	TIM10 inh	V-ATPase pH	SKKanGAS inh	tim10-1 inh	PfHsp90 set2	tim23-1 inh	tim10-1 conf
CCC(C)NS(=O)(=O)c1ccc(NC(=O)c2ccc([N+](=O)[O-])cc2Cl)cc1 (stereo not drawn)	25	1	-4	46*	13	31	31*
CCCOc1cccc(-c2cc(-c3n[nH]c(=S)n3CC)c3ccccc3n2)c1	39	-1	18	43*	-3	38	32*
CN(C(=O)c1cccc(NC(=O)Cc2cccc(NC(=O)C3CCCN(C(=O)C4CCC4)C3)c2)c1)C1CCC1 (stereo not drawn)	.	1	.	.	-6	.	.
CN(Cc1ccccc1)Cc1nc2c(c(=O)n(C)c(=O)n2C)n1Cc1ccc(Cl)cc1	29	1	7	40*	48	31	25
Cc1ccc2c(c1)CCCN2C(=O)c1cc2ccccc2oc1=O	24	-3	0	43*	9	49	44*
Cc1ccccc1N=C1NN=C(c2ccccc2F)CS1	6	0	11	42*	-8	15	22
Cc1ccc(S(=O)(=O)N2CCC(=O)N(C(COCc3cccc(C(F)(F)F)c3)C(C)C)CC2)cc1 (stereo not drawn)	2	-5	-3	23	-10	-15	.
Cc1cccc(N2CCN(C(=O)c3cn(C)c(=O)c4c3c3ccccc3n4C)CC2)c1C	1	2	11	31	-23	15	.
CCN1CCCC1CNC(=O)c1ccc2c(c1)NC(=O)/C(=C\c1ccc(C)cc1)S2 (stereo not drawn)	-1	-1	9	13	2	20	.
Cc1nnc(SCc2cc(=O)oc3ccc4ccccc4c23)n1Cc1ccccc1	15	3	6	46*	3	44	24
Cc1cc(C(=O)Nc2sccc2C(N)=O)c(C)o1	24	-5	.	-33	32	23	.
O=S(=O)(c1ccc2c(c1)CCCN2)N1CCCC2CCCCC21 (stereo not drawn)	18	3	12	47*	-11	45	26
CCCn1c(=O)c(C(=O)NNC(=O)c2ccccc2[N+](=O)[O-])c(O)c2ccccc21	17	-1	17	13	.	34	.
O=C(c1ccncc1)c1ccc(NS(=O)(=O)c2ccc(Br)s2)cc1	1	1	13	10	-8	-4	.
Cc1ccc(NC(=O)c2cc(-c3ccccc3)nn2-c2ccccc2)cc1	33	0	22	45*	11	21	32*
CC(C)CN(CC(C)C)c1nn[nH]n1	.	1	.	.	-5	.	.
COc1cc(C(=O)Nc2ccc(S(=O)(=O)N3CCCCC3C)cc2)cc(OC)c1OC (stereo not drawn)	36	4	2	46*	2	26	38*
CNC(=O)c1c(C)nc(SCC(=O)NCc2ccc(OC)cc2)c(C#N)c1-c1ccco1	7	1	-7	7	5	3	.
CCOc1ccc2nc(SC3CC(=O)N(c4cccc(OC)c4)C3=O)sc2c1 (stereo not drawn)	28	-1	-6	42*	6	42	37*
O=C(NC(=S)Nc1ccc(N2CCOCC2)cc1)c1cccc(Cl)c1	22	-4	-5	41*	-1	46	24

Compound activity deposited in PubChem BioAssay by several laboratories.
